Results from PubChem BioAssay (EPA / NIEHS).
Records with an inconclusive call do not appear. Active and inactive are the calls of the source. Rule for the calls, unless noted: active = hit-call score of the fitted dose curve at least 0.9, where 1 is the maximum; inactive = score below 0.9.

What was measured:
[1] = biological target: Cellular tumor antigen p53 (Homo sapiens) (UniProt P04637); assay: TOX21_p53_BLA_p2_ratio: Tox21 HCT-116 p53 Agonism Beta-lactamase Assay, Ratio, Phase 2 (AID 2283592; active = hit-call score of the fitted dose curve at least 0.9, where 1 is the maximum)
Chain of Cellular tumor antigen p53 (Homo sapiens) (P04637 whole entry, looked up): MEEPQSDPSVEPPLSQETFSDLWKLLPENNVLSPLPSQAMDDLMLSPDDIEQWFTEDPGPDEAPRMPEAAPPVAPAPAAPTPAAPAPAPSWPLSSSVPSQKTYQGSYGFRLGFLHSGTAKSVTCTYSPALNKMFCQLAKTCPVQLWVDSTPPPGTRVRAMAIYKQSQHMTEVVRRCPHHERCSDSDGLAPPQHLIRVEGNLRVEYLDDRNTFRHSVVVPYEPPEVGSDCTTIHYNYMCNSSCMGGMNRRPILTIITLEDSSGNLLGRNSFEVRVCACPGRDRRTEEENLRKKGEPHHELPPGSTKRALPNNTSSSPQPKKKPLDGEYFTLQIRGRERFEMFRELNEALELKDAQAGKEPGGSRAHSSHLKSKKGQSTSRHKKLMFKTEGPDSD
Method in brief: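 Plated HCT116 p53-bla cells (4000/well) received compound after 5 h, then 16 h at 37C/5% CO2. CCF4-AM added, 2 h RT. Ratio of 460 to 530 nm emission taken as the p53 reporter signal.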

[2] = biological target: Cellular tumor antigen p53 (Homo sapiens) (UniProt P04637); assay: TOX21_p53_BLA_p3_ratio: Tox21 HCT-116 p53 Agonism Beta-lactamase Assay, Ratio, Phase 3 (AID 2283596; active = hit-call score of the fitted dose curve at least 0.9, where 1 is the maximum)
Method in brief: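 Cells were seeded at 4000/well, rested 5 h at 37C, then dosed with DMSO compound solutions (217-fold dilution) for 16 h. CCF4-AM substrate was loaded for 2 h at room temperature, and the 460/530 nm emission ratio was fitted for gain of signal versus DMSO.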

[3] = biological target: Cellular tumor antigen p53 (Homo sapiens) (UniProt P04637); assay: TOX21_p53_BLA_p5_ratio: Tox21 HCT-116 p53 Agonism Beta-lactamase Assay, Ratio, Phase 5 (AID 2283599; active = hit-call score of the fitted dose curve at least 0.9, where 1 is the maximum)
Method in brief: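 HCT-116 cells carrying a p53-inducible beta-lactamase reporter were seeded at 4000 cells/well and dosed after 5 h with compound in DMSO (217-fold dilution). After 16 h at 37C, CCF4-AM substrate was added for 2 h, and the 460/530 nm emission ratio was scored as gain-of-signal versus DMSO.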

[4] = TOX21_p53_BLA_p5_viability: Viability Assessment in the Tox21 HCT-116 p53 Agonism Beta-lactamase Assay, Phase 5 (AID 2283600; active = hit-call score of the fitted dose curve at least 0.9, where 1 is the maximum)
Method in brief: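 Workflow: seed 4000 cells per well, wait 5 h, add compounds (DMSO, 217-fold dilution), incubate 16 h, load CCF4-AM 2 h, add CellTiter-Glo, read luminescence after 30 min.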

[5] = biological target: Cellular tumor antigen p53 (Homo sapiens) (UniProt P04637); assay: TOX21_p53_BLA_p4_ratio: Tox21 HCT-116 p53 Agonism Beta-lactamase Assay, Ratio, Phase 4 (AID 2283601; active = hit-call score of the fitted dose curve at least 0.9, where 1 is the maximum)
Method in brief: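 HCT116 cells carrying an inducible beta-lactamase reporter were plated at 4000 cells/well, rested 5 h, then exposed to compounds in DMSO (217-fold dilution) for 16 h at 37C. CCF4-AM substrate was loaded 2 h at room temperature; 460/530 nm emission ratio scored gain-of-signal versus DMSO.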

[6] = CCTE_Shafer_MEA_dev_firing_rate_mean: CCTE's Neural Network Formation Assay for Mean Firing Rate, Shafer Lab (AID 2284031)
Method in brief: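 Spike frequency (spikes/recording length, averaged over active electrodes) was recorded on days 5, 7, 9 and 12 and collapsed to AUC; rat cortical cultures received compound continuously over 12 days of network development.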

[7] = CCTE_Shafer_MEA_dev_per_burst_spike_percent: CCTE's Neural Network Formation Assay for Percent of Spikes in a Burst, Shafer Lab (AID 2284032);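 note: fitted as a decrease in burst spike percentage below DMSO baseline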
Method in brief: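 Value is trapezoidal AUC over recordings on days 5, 7, 9 and 12 of the well-mean fraction of spikes falling in single-electrode bursts; rat cortical cultures exposed continuously from plating, treatment renewed DIV 5 and 9, fitted downward against DMSO.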

[8] = CCTE_Shafer_MEA_dev_active_electrodes_number: CCTE's Neural Network Formation Assay for Number of Active Electrodes, Shafer Lab (AID 2284040; active = hit-call score of the fitted dose curve at least 0.9, where 1 is the maximum;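 note: potency for loss of active electrodes versus DMSO so lower counts are hits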)
Method in brief: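 Counts electrodes per well firing at least 5 spikes/min, recorded on days 5, 7, 9 and 12 in rat cortical cultures dosed continuously from plating (treatment refreshed DIV 5, 9). Value is the area under the curve over recordings, fitted downward relative to DMSO.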

[9] = CCTE_Shafer_MEA_dev_burst_rate: CCTE's Neural Network Formation Assay for Burst Rate, Shafer Lab (AID 2284042)
Method in brief: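 Primary rat cortical neurons on PEI-coated 48-well MEA plates (laminin added with cells at plating) (16 electrodes/well), exposed from plating to day 12, dosing renewed at DIV 5 and 9. Burst rate averaged over active electrodes, recorded DIV 5, 7, 9, 12, summarized as AUC; loss versus DMSO.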

[10] = CCTE_Shafer_MEA_dev_bursting_electrodes_number: CCTE's Neural Network Formation Assay for Number of Bursting Electrodes, Shafer Lab (AID 2284043; active = hit-call score of the fitted dose curve at least 0.9, where 1 is the maximum;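 note: potency is for loss of bursting electrodes relative to DMSO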)
Method in brief: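 Counted: electrodes with burst rate ≥1 per 2 min in each well. Cells: primary rat cortex, 1.5 x 10^5/well, on 16-electrode MEA wells. Exposure: DIV 0–12, compound renewed DIV 5 and 9. Recording days 5, 7, 9, 12; AUC vs DMSO baseline.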

[11] = CCTE_Shafer_MEA_dev_per_burst_interspike_interval: CCTE's Neural Network Formation Assay for Burst Interspike Interval, Shafer Lab (AID 2284044)
Method in brief: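 Neurons from rat cortex plated onto PEI-coated MEA wells with laminin […] at 1.5 x 10^5 cells/well, then treated from day 0. Media and compound fully replaced on DIV 5 and 9. Extracellular spontaneous firing recorded four times; interspike interval per burst summarised as AUC.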

[12] = CCTE_Shafer_MEA_dev_burst_duration_mean: CCTE's Neural Network Formation Assay for Mean Burst Duration, Shafer Lab (AID 2284045)
Method in brief: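 Network-formation assay in primary rat cortical neurons; treatment spans twelve days of development. Mean burst duration per well is integrated by trapezoidal AUC and fitted in the loss-of-signal direction against DMSO baseline.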

[13] = CCTE_Shafer_MEA_dev_interburst_interval_mean: CCTE's Neural Network Formation Assay for Mean Interburst Interval, Shafer Lab (AID 2284046);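 note: well-mean interburst interval of bursting electrodes as AUC over four recording days; curve fitted for decrease in interburst interval relative to DMSO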
Method in brief: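 Recordings on days 5, 7, 9 and 12 give well-mean interburst interval across actively bursting electrodes, summarized as area under the curve. Cultures: rat cortical neurons, continuous exposure from day 0, compound renewed at feeds; decrease analyzed versus DMSO.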

[14] = CCTE_Shafer_MEA_dev_inter_network_spike_interval_mean: CCTE's Neural Network Formation Assay for Mean Inter-network Spike Interval, Shafer Lab (AID 2284047)
Method in brief: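 Primary rat cortical neurons on 16-electrode MEA wells, exposed from plating day 0 through DIV 12, compound renewed at DIV 5 and 9 media changes. Mean interval between network-spike peaks recorded DIV 5, 7, 9, 12; collapsed as trapezoidal AUC, fitted downward versus DMSO.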

[15] = CCTE_Shafer_MEA_dev_network_spike_number: CCTE's Neural Network Formation Assay for Number of Network Spikes, Shafer Lab (AID 2284048);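 note: synchronized bursts across electrodes counted on days 5 7 9 12 and integrated as AUC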
Method in brief: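 Extracellular recordings from 16-electrode wells track network formation in rat cortical cultures under continuous treatment from plating. The endpoint is network spike number, expressed as AUC across DIV 5–12 relative to DMSO vehicle.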

[16] = CCTE_Shafer_MEA_dev_network_spike_peak: CCTE's Neural Network Formation Assay for Mean Number of Electrodes in Network Spike, Shafer Lab (AID 2284049)
Method in brief: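 Continuous 12-day exposure of rat cortical cultures, starting at plating, on MEA plates. Endpoint: electrodes participating in network-spike peaks, AUC across DIV 5–12, DMSO as negative control.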

[17] = CCTE_Shafer_MEA_dev_spike_duration_mean: CCTE's Neural Network Formation Assay for Mean Spike Duration, Shafer Lab (AID 2284051);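 note: mean network spike duration pooled as area under curve over DIV 5 to 12 recordings; potency for a decrease in mean network spike duration versus DMSO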
Method in brief: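 Primary rat cortical neurons on 16-electrode MEA wells (PEI-coated, laminin in plating drop), exposed from plating through DIV 12 with compound renewed at DIV 5 and 9. Mean network-spike duration recorded DIV 5, 7, 9, 12; trapezoidal AUC across days, DMSO baseline.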

[18] = CCTE_Shafer_MEA_dev_network_spike_duration_std: CCTE's Neural Network Formation Assay for Standard Deviation of Network Spike Duration, Shafer Lab (AID 2284052);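 note: area under curve of spike duration SD across recording days 5 to 12; hits are decreases in network spike duration SD versus DMSO vehicle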
Method in brief: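 Primary rat cortical neurons on PEI-coated 16-electrode MEA wells, exposed from plating day 0 through day 12 with compound renewed at DIV 5 and 9. Network spike duration SD recorded on days 5, 7, 9, 12, collapsed as trapezoidal AUC; loss-of-signal fit versus DMSO.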

[19] = CCTE_Shafer_MEA_dev_per_network_spike_spike_number_mean: CCTE's Neural Network Formation Assay for Mean Number of Spikes in a Network Spike, Shafer Lab (AID 2284053)
Method in brief: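 Primary rat cortical neurons on 48-well, 16-electrode MEA plates were exposed from plating to DIV 12, with dosing renewed on DIV 5 and 9. Spikes per network spike (0.05 s peak window) were recorded on DIV 5, 7, 9 and 12 and collapsed as trapezoidal AUC versus DMSO.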

[20] = CCTE_Shafer_MEA_dev_per_network_spike_spike_percent: CCTE's Neural Network Formation Assay for Percent of Spikes in a Network Spike, Shafer Lab (AID 2284054)
Method in brief: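 Developing networks of rat cortical neurons are dosed at day 0 and recorded extracellularly four times up to day 12. The endpoint is the area under the curve of percent spikes in network spikes, fitted in the negative direction relative to DMSO.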

[21] = CCTE_Shafer_MEA_dev_LDH: CCTE's Lactate Dehydrogenase Assay for Cytotoxicity in the Neural Network Formation Assay, Shafer Lab (AID 2284068; active = hit-call score of the fitted dose curve at least 0.9, where 1 is the maximum;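 note: exposure for twelve days from plating with re-dosing on DIV 5 and 9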)
Method in brief: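 Primary rat cortical neurons were plated on PEI/laminin MEA plates and exposed from day 0 for twelve days, with compound renewed at DIV 5 and 9. Cytotoxicity was determined by spectrophotometric LDH assay relative to DMSO.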

[22] = CCTE_Shafer_MEA_dev_AB: CCTE's Alamar Blue Assay for Cytotoxicity in the Neural Network Formation Assay, Shafer Lab (AID 2284083; active = hit-call score of the fitted dose curve at least 0.9, where 1 is the maximum;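 note: twelve days of exposure from plating with re-dosing on DIV 5 and 9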)
Method in brief: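 Primary rat cortical neurons on PEI-coated 48-well MEA plates, 1.5 x 10^5 cells/well in laminin drop; compound exposure from day 0 of plating for twelve days, renewed at medium changes on DIV 5 and 9. Viability read as resazurin reduction by fluorescence, relative to DMSO.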

[23] = CCTE_Shafer_MEA_dev_mutual_information_norm: CCTE's Neural Network Formation Assay for Mutual Information Normalization, Shafer Lab (AID 2284091)
Method in brief: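 Exposure of primary rat cortical neurons began at plating and ran to DIV 12, with full media and treatment renewal after DIV 5 and 9 recordings. Mutual information AUC (DIV 5–12) was analysed for loss versus DMSO.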

[24] = CCTE_Shafer_MEA_dev_correlation_coefficient_mean: CCTE's Neural Network Formation Assay for Mean Correlation Coefficient, Shafer Lab (AID 2284093)
Method in brief: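 Spontaneous activity recorded on days 5, 7, 9 and 12 post-plating; pairwise spike correlations are averaged across active electrodes and collapsed to an area-under-curve. Rat cortical cultures are dosed from plating through 12 days, with compound renewed at media changes.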

[25] = CCTE_Mundy_HCI_Cortical_Synap_Neur_Matur_NeuriteSpotCountPerNeuriteLength: CCTE's Synaptogenesis and Neurite Maturation Assay in rat cortical cells for Neurite Spot Count per Neurite Length, Mundy Lab (AID 2284210)
Method in brief: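 Neurite-associated synapse density (synaptophysin puncta per unit neurite length) is measured by fluorescence high-content imaging in rat cortical cultures treated from DIV 7 and fixed at DIV 12, with DMSO as negative control.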

[26] = CCTE_Mundy_HCI_Cortical_NOG_NeuriteLength: CCTE's Neurite Outgrowth Assay in rat cortical cells for Neurite Length, Mundy Lab (AID 2284213)
Method in brief: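 First, rat primary cortical cells were plated and, 2 h later, given test chemical as a 1/10 dilution. Finally, βIII-tubulin immunostaining enabled automated imaging of neurite length.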

[27] = CCTE_Mundy_HCI_Cortical_Synap_Neur_Matur_NeuriteLength: CCTE's Synaptogenesis and Neurite Maturation Assay in rat cortical cells for Neurite Length, Mundy Lab (AID 2284214)
Method in brief: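 Neurite length quantified by automated high-content imaging of MAP2, synaptophysin and Hoechst staining. Rat cortical cells received chemical from DIV 7 to DIV 12 […], glial growth arrested by AraC at DIV 5; DMSO baseline.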

[28] = CCTE_Mundy_HCI_Cortical_Synap_Neur_Matur_NeuriteSpotCountPerNeuron: CCTE's Synaptogenesis and Neurite Maturation Assay in rat cortical cells for Neurite Spot Count per Neuron Count, Mundy Lab (AID 2284215)
Method in brief: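 Rat cortical primary cultures; AraC DIV 5 to arrest glia; dosing + media change DIV 7; fixed DIV 12. Anti-MAP2/anti-synaptophysin, Hoechst nuclei; HCI puncta count per neuron, positive fitting direction vs DMSO.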

[29] = CCTE_Mundy_HCI_Cortical_Synap_Neur_Matur_SynapseCount: CCTE's Synaptogenesis and Neurite Maturation Assay in rat cortical cells for Synapse Count, Mundy Lab (AID 2284218)
Method in brief: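 High-content imaging of synaptophysin puncta per MAP2-positive neuron (Hoechst nuclei) in rat cortical cells exposed DIV 7–12 after glial arrest with AraC at DIV 5; decrease relative to DMSO scored.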

[30] = CCTE_Mundy_HCI_hN2_NOG_NeuriteLength: CCTE's Neurite Outgrowth Assay in human hN2 cells for Neurite Length, Mundy Lab (AID 2284220; active = hit-call score of the fitted dose curve at least 0.9, where 1 is the maximum)
Method in brief: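 Using βIII-tubulin immunofluorescence and Hoechst nuclear counterstain, this component quantifies neurite length in hNP1-derived neurons.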

[31] = CCTE_Mundy_HCI_hN2_NOG_NeuronCount: CCTE's Neurite Outgrowth Assay in human hN2 cells for Neuron Count, Mundy Lab (AID 2284221; active = hit-call score of the fitted dose curve at least 0.9, where 1 is the maximum)
Method in brief: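 Read-out is the number of betaIII-tubulin-positive neurons imaged by automated high-content analysis, with DMSO as negative control.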

[32] = CCTE_Mundy_HCI_Cortical_Synap_Neur_Matur_CellBodySpotCount: CCTE's Synaptogenesis and Neurite Maturation Assay in rat cortical cells for Cell Body Spot Count, Mundy Lab (AID 2284223)
Method in brief: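 Rat cortical neurons; AraC @ DIV 5; dose + media change DIV 7; fix DIV 12; anti-MAP2/anti-synaptophysin IF, Hoechst; HCI count of soma synaptophysin puncta/neuron; DMSO = negative control.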

[33] = CCTE_Mundy_HCI_Cortical_NOG_NeuronCount: CCTE's Neurite Outgrowth Assay in rat cortical cells for Neuron Count, Mundy Lab (AID 2284236; active = hit-call score of the fitted dose curve at least 0.9, where 1 is the maximum;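 note: neurons counted by imaging betaIII-tubulin and Hoechst stained cortical cells; cells exposed to compound for about 48 hours before fixation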)
Method in brief: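 Read-out: neuron number by high-content imaging of betaIII-tubulin (Alexa Fluor-488) and Hoechst-labelled rat primary cortical cells.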

[34] = CCTE_Mundy_HCI_hNP1_Casp3_7: CCTE's Caspase-Glo 3/7 Assay in human neuroprogenitor cells for Apoptosis, Mundy Lab (AID 2284240)
Method in brief: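 Neuroepithelial-lineage stem cells from WA09 embryonic cells were treated with chemicals after 40–44 h of culture. Twenty-four hours later, caspase-3/7 activation was detected luminescently after a 30 min room-temperature reagent step, with DMSO as baseline.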

Measured: AC50

CN1C(=O)CN=C(c2ccccc2)c2cc(Cl)ccc21
active: [7] 3.62 µM | [8] 15 µM | [10] 4.58 µM | [17] 3.06 µM | [20] 15 µM | [34] 23 µM
inactive: all other assays above
